Measurements as given in PubChem BioAssay (EPA / NIEHS).
Activity calls are given as the source filed them. How the source made its calls: active means hit-call score of the fitted dose curve at least 0.9, where 1 is the maximum; inactive means score below 0.9.

read-out: Lipase C (LIPC), LIPC (gene 3990); assay: LTEA_HepaRG_LIPC: Life Technologies and Expression Analysis (LTEA) Assay for Lipase C (LIPC) using HepaRG (AID 2283514); conditions: mRNA level, 48 h; actives raise or lower the signal
Experimental: LTEA_HepaRG is a cell based, multiplexed-readout assay that uses HepaRG, a human liver cell line, with measurements taken at 48 hours after chemical dosing on a 96-well plate.LTEA_HepaRG_LIPC is one of 102 assay component(s) measured in the LTEA HepaRG cell culture assay. It is a marker of Steatosis.Data from the assay component LTEA_HepaRG_LIPC was analyzed into 1 endpoint. This assay endpoint, LTEA_HepaRG_LIPC, was analyzed with bidirectional fitting relative to DMSO as the negative control and baseline of activity. Using a type of inducible reporter, measures of mRNA induction for gain or loss-of-signal activity can be used to understand regulation of transcription factor activity. To generalize the intended target to other relatable targets, this assay endpoint is annotated to the esterase intended target family, where the subfamily is lipase.
A total of 1060 chemcials from the ToxCast library were tested in eight-point concentration-response experiments. Cell culture and cytotoxicity assays were conducted at Thermo Fisher Scientific's Custom Services facility (Madison, WI). A single lot of human HepaRG cells (Thermo Fisher Scientific, Frederick, MD) was used for the cell culture experiments. 96-well format collagen type I coated plates of human HepaRG cells were prepared using established methods. Briefly, cryopreserved HepaRG cells were thawed, plated at a density of approximately 100,000 cells/well in HepaRG Thaw, Plate, and General Purpose media (HPRG770, Thermo Fisher Scientific), and incubated for 48 hours. 0.5% DMSO was selected as vehicle control to balance the requisite need of DMSO in HepaRG cultures to maintain differentiation (for example, baseline metabolism, proportions of hepatocytes vs. cholangiocytes), while enabling further hepatic receptor pathway activation (for example, PXR and CAR) in response to chemical exposure. 48 hours after plating, the culture medium was replaced with HepaRG Serum-Free Incudtion Media. Cells were exposed to each test chemical in duplicate and maintained in CO2 incubators for another 48 hours. Chemical plates were thawed to room temperature and 200x concentrations of treatment groups were prepared. 8-point conentration-reponse curves were made with the highest exposure at 100 uM, followed by half-log dilutions, all in 0.5% DMSO. Each test plate contained variouse controls, induction positive controls (1mM phenobarbital), cytotoxicity positive controls ([…] aflatoxin B1), vehicle controls (0.5% DMSO), and total lysis controls (0.5% DMSO). Cell morphology images were taken using an Essen IncuCyte FLR automated microscope, with six 96-well plates imaged in about 24 minutes. Images were captured and exported and JPEG files. Spent culture media was transfered to black-well plates for the LDH assay, and remaining media was sorted at -80 C for later use. Cells were treated with RLT buffer and frozen until shipped for gene expression analysis. Total RNA was isolated from the cell suspension in 75 uL of Buffer RLT (Qiagen, Germantown, MD 20874) by Quintiles/Expression Analysis (Durham, NC) using a custom isolation procedure. Total RNA from each plate well was transferred to a preamplification plate. Fluidigm's 96.96 Dynamic ArrayTM (Fluidigm, Amsterdam, the Netherlands) technology was used for gene expression analyses by quantitative reverse transcription polymerase chain reaction (qRT-PCR, performed by Quintiles/Expression Analysis, Durham, NC)89. Standard TaqManTM Assays (Applied Biosystems/ThermoFisher Scientific, Foster City, CA) were used to assess the expression of 93 genes selected based on their selectivity and sensitivity to important hepatic receptors known to be modulated by environmental chemicals; importance in human hepatocyte functionality; and hepatotoxicity. […]

With `O=C(c1ccccc1)c1ccccc1` as the compound, how does the outcome read?
Its outcome is “inactive”.

With `CCCCc1oc2ccccc2c1C(=O)c1cc(I)c(OCCN(CC)CC)c(I)c1` as the compound, how does the AC50 read?
Its AC50 is 55.7 µM (active).

`OCC(CO)(CBr)CBr` was tested. Which outcome did it give?
The outcome was “inactive”.

With `N=C(N)c1ccc(OCCCCCOc2ccc(C(=N)N)cc2)cc1` as the compound, how does the AC50 read?
The AC50 was 3.64 µM (active).

With `CCCCCCCCCCCCCCC` as the compound, how does the outcome read?
Its outcome is “inactive”.

For `CC(=O)Nc1ccc(O)cc1`, which outcome is on record?
Its outcome is “inactive”.

Which AC50 does the source give for `CS(=O)(=O)c1ccc([C@@H](CC2CCCC2)C(=O)Nc2cnccn2)cc1Cl` here?
Its AC50 is 86.9 µM (active).

For `CCCCC(CC)C(=O)O` (stereo unspecified), which outcome is on record?
Its outcome is “inactive”.

With `CN(Cc1cnc2nc(N)nc(N)c2n1)c1ccc(C(=O)N[C@@H](CCC(=O)O)C(=O)O)cc1` as the compound, how does the outcome read?
The outcome was “inactive”.

`Cc1[nH]nc2c1N=C(c1ccccc1Cl)c1cc([N+](=O)[O-])ccc1N2` was tested. Which AC50 did it give?
The AC50 was 11.2 µM (active).

`CCCCC=O` was tested. Which outcome did it give?
Its outcome is “inactive”.

How did the outcome turn out when `CN(C)CCOC(c1ccccc1)c1ccccc1` was run?
Its outcome is “inactive”.

Which outcome does the source give for `CCC(C)c1ccccc1O` (stereo unspecified) here?
The outcome was “inactive”.

Which AC50 does the source give for `CCCCCCCCCCCCOS(=O)(=O)O` here?
Its AC50 is 80.4 µM (active).

For `O=C(CCCN1CCC(O)(c2ccc(Cl)cc2)CC1)c1ccc(F)cc1`, which AC50 is on record?
Its AC50 is 84.9 µM (active).

`O=C1NS(=O)(=O)c2ccccc21` was tested. Which outcome did it give?
The outcome was “inactive”.
